Results taken from PubChem BioAssay (EPA / NIEHS).
Active and inactive are the calls of the source. How the source made its calls: active means hit-call score of the fitted dose curve at least 0.9, where 1 is the maximum; inactive means score below 0.9.

System: not listed separately
Assay: CCTE_Padilla_ZF_Score.Tail: CCTE's 144 Hour Post-fertilization zebrafish Assay Score for Tail Malformation, Padilla Lab (AID 2284414)
Outline: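 Wild-type zebrafish embryos, one per well in 200 uL 10% Hanks', dosed at 6-8 hpf, sealed, and kept at 26 C on a 14:10 h light cycle. Chemical was rinsed out at 5 dpf. Blinded brightfield scoring of tail defects followed at 6 dpf.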
For `FC(F)=C(F)OC(F)(F)C(F)(F)C(F)(F)F`, the outcome was “inactive”.
In the case of `CC=CC(F)(F)C(F)(F)C(F)(F)F`, the outcome is reported as “inactive”.
With `CCOC(F)(F)C(F)(F)C(F)(F)C(F)(F)F` the outcome was “inactive”.

System: not listed separately
Assay: CCTE_Padilla_ZF_Score.Blood_pooling: CCTE's 144 Hour Post-fertilization zebrafish Assay Score for Blood Pooling, Padilla Lab (AID 2284415)
Outline: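 Wild-type outbred zebrafish embryos, one per well in 10% Hanks', exposed from 6–8 hpf in sealed plates at 26C on 14:10 h light:dark, rinsed at 5 dpf. Blinded stereomicroscope scoring of blood pooling at 6 dpf; gain-of-signal versus DMSO.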
With `FC(F)=C(F)OC(F)(F)C(F)(F)C(F)(F)F` the outcome was “inactive”.
In the case of `CC=CC(F)(F)C(F)(F)C(F)(F)F`, the outcome is reported as “inactive”.
With `CCOC(F)(F)C(F)(F)C(F)(F)C(F)(F)F` the outcome was “inactive”.

System: not listed separately
Assay: CCTE_Padilla_ZF_Score.Any: CCTE's 144 Hour Post-fertilization zebrafish Assay Score for Any Mortality or Malformation, Padilla Lab (AID 2284416)
Outline: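 Wild-type zebrafish embryos with chorions, one per well in 10% Hanks' from 6–8 hpf, dosed in sealed plates at 26 C, 14:10 h light:dark; rinsed at 5 dpf; blinded scoring at 6 dpf for death or malformation, versus DMSO.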
In the case of `FC(F)=C(F)OC(F)(F)C(F)(F)C(F)(F)F`, the outcome is reported as “inactive”.
For `CC=CC(F)(F)C(F)(F)C(F)(F)F`, the outcome was “inactive”.
In the case of `CCOC(F)(F)C(F)(F)C(F)(F)C(F)(F)F`, the outcome is reported as “inactive”.

System: TTR (gene 7276)
Assay: CCTE_GLTED_hTTR_0.125uM: CCTE's human Transthyretin (hTTR) Inhibition Assay, with 0.125uM TTR, Great Lakes Toxicology and Ecology Division (GLTED) Lab (AID 2284431);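 further: hits lower the fluorescence signal relative to DMSO baseline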
Outline: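 Cell-free displacement of ANSA probe from 0.125uM TTR after 2 h incubation with chemical. Fluorescence read at 380 nm excitation/475 nm emission; loss of signal relative to DMSO indicates T4-site displacement.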
In the case of `CCCCC(CC)CCC(CC(C)C)OS(=O)(=O)O` (stereo not given), the AC50 is reported as 0.382 µM (active).
For `CCCCCCCC/C=C\CCCCCCCC(=O)O`, the AC50 was 3.32 µM (active).
For `O=S1(=O)OC(c2ccc(O)cc2)(c2ccc(O)cc2)c2ccccc21`, the AC50 was 3.34 µM (active).
In the case of `CCCCCCCCCCOS(=O)(=O)O`, the AC50 is reported as 3.68 µM (active).
For `CCCCCCCCCCCCCOP(=O)(O)O`, the AC50 was 0.78 µM (active).
For `O=c1cc(-c2ccccc2)oc2ccccc12`, the AC50 was 10.8 µM (active).
For `CN(C)c1ccc(N=Nc2ccccc2C(=O)O)cc1`, the AC50 was 8.96 µM (active).
With `Oc1ccc(Cl)cc1Cc1cc(Cl)ccc1O` the AC50 was 0.129 µM (active).
In the case of `COC(=O)c1c(C)cc(O)c(C)c1O`, the AC50 is reported as 1.29 µM (active).
In the case of `CC1=NN(c2cc(S(=O)(=O)O)ccc2Cl)C(=O)C1N=Nc1ccccc1` (stereo not given), the AC50 is reported as 5.76 µM (active).
In the case of `CCCCC/C=C\C/C=C\CCCCCCCC(=O)OC`, the AC50 is reported as 9.84 µM (active).
